UHRF1 MBD2 ctr – UHRF1 methylated DNA binding inhibitors, primary screen, counter-screen for MBD2 inhibitor project, biochemical, TR-FRET, human UHRF1, single concentration | E3 ubiquitin-protein ligase UHRF1 (Homo sapiens), Q96T88 | UHRF1 binding to methylated oligo | inhibition, % at 4.4 µM | 0.75% of 370,000 active; in the data active means inhibition above about 21%;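 further: UHRF1 SRA domain binding a hemimethylated CpG hairpin DNA probe; 0% = median of test compound wells and 100% = reference inhibitor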
PRMT1 FP inh – PRMT1 methyltransferase inhibitors, primary screen, biochemical, fluorescence polarization. Protein arginine N-methyltransferase 1 (Homo sapiens), Q99873. recombinant PRMT1, activity-based probe fluorescence polarization. inhibition, % at 2.79 µM. 1.3% of 370,000 active. AID 652257, 2013;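 active means inhibition above about 21% made by adding two undisclosed values, limit read from the data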
Target sequence (Q99873 whole entry, looked up): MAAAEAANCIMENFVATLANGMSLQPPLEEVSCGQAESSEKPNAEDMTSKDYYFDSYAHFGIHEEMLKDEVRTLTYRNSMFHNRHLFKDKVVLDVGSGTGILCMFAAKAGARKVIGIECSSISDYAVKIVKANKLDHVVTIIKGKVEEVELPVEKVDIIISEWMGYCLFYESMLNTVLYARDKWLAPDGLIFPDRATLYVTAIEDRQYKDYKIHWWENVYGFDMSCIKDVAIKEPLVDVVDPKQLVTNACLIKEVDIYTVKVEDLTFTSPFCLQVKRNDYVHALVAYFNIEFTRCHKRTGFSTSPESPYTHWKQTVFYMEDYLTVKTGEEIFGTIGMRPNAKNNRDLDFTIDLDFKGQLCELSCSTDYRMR
PfM18AAP inh-1 – PfM18AAP inhibitors, malaria aminopeptidase, primary screen, biochemical, QFRET, recombinant enzyme. 1.2% of 290,000 active. H-Glu-NHMec fluorogenic cleavage. inhibition, % at 7.35 µM. M18 aspartyl aminopeptidase (Plasmodium falciparum 3D7);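 active means inhibition above the campaign mean inhibition over all tested compounds plus 3 SD, cut at about 28% in these data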;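 further: 0% = plate median of test compound wells and 100% = 2 mM ZnCl2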
PfG6PD inh – PfG6PD enzyme inhibitors, primary screen, biochemical, fluorescence intensity, uHTS; glucose-6-phosphate dehydrogenase-6-phosphogluconolactonase (Plasmodium falciparum 3D7); PfGluPho enzyme, NADPH resazurin-diaphorase fluorescence; inhibition, % at 20 µM; 0.78% of 350,000 active;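 active means inhibition reaching at least a set limit at 20 µM in the primary screen, cut at about 59% in these data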;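 further: 0% = DMSO wells with substrate and 100% = DMSO wells lacking glucose-6-phosphate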
MBD2 inh – inhibitors of MBD2 binding to methylated DNA, primary screen, biochemical, TR-FRET, DNA-binding domain, human; Methyl-CpG-binding domain protein 2 (Homo sapiens), Q9UBB5; MBD2 binding to methylated oligonucleotide; inhibition, % at 4.4 µM; 0.31% of 370,000 active; AID 686964, 2013; in the data active means inhibition above about 13%
PfM18AAP inh-2 – PfM18AAP inhibitors, malaria aminopeptidase, confirmation, biochemical, QFRET, recombinant enzyme, triplicate; shares compounds with PfM18AAP inh-1; H-Glu-NHMec fluorogenic cleavage; inhibition, % at 7.35 µM; 28% of 2,400 active; AID 2170, 2009;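 active means mean inhibition over replicate wells above the hit cutoff set for the earlier primary screen, cut at about 29% in these data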;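 further: 0% = median of test compound wells and 100% = 2 mM ZnCl2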
CTSL1 confirm – cathepsin L1 inhibitors, retest, confirmation, counter-screen for PFM18AAP inhibitor project, biochemical, QFRET, triplicate; shares compounds with PfM18AAP inh-1; purified cathepsin L1, Z-Leu-Arg-MCA fluorescence; inhibition, % at 5.96 µM; 2,400 tested, under 10 active; AID 2178, 2009;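 active means average inhibition across replicates above the hit cutoff set in the earlier primary screen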;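 further: 0% = median of test compound wells and 100% = Z-Phe-Ala-diazomethylketone 1 µM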
Target sequence (P07711 whole entry, looked up): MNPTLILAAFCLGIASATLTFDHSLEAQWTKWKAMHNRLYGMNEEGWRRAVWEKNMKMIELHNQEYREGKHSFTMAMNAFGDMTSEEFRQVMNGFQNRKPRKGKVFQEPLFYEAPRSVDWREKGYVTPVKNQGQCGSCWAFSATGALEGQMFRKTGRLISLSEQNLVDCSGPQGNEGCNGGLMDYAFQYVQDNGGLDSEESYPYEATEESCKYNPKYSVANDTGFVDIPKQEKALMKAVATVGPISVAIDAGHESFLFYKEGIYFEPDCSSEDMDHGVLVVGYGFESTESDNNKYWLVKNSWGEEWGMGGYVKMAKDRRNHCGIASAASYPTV
Active calls of the source: *. Most compounds without a hit are left out; they make up all but 3.3% or so of the library.

CC(COc1cc(F)cc(C#N)c1)CN1CCC(C(O)(c2ccccc2)c2ccccc2)CC1 (stereo not drawn) was read as UHRF1 MBD2 ctr -1.3, PRMT1 FP inh -8.0 and MBD2 inh 3.1.
Screening CCC(CC)c1nnc(NC(=O)C2CC(=O)N(CCc3ccc(F)cc3)C2)s1 (stereo not drawn) returned UHRF1 MBD2 ctr -3.8, PRMT1 FP inh 7.8, PfM18AAP inh-1 34.7*, PfG6PD inh 36.5, MBD2 inh -3.1, PfM18AAP inh-2 -41.2 and CTSL1 confirm -3.0.
For CC(C)C(=O)c1ccc(O)c(O)c1 the results were UHRF1 MBD2 ctr 6.8, PRMT1 FP inh 5.9, PfM18AAP inh-1 41.4*, PfG6PD inh -36.7, MBD2 inh 8.4, PfM18AAP inh-2 20.6 and CTSL1 confirm 1.4.
`O=C(CSc1nc2ccccc2s1)Nn1cnnc1` gave UHRF1 MBD2 ctr 1.3, PRMT1 FP inh 7.6, PfM18AAP inh-1 69.2*, PfG6PD inh -15.9, MBD2 inh 1.6, PfM18AAP inh-2 57.0* and CTSL1 confirm 2.6.
C[C@H]1[C@@H](OC(=O)NCc2ccc(Cl)cc2)CC[C@@]23CCCN2C(=O)CCC[C@@H]13 was read as UHRF1 MBD2 ctr -1.0, PRMT1 FP inh 3.1 and MBD2 inh 5.4.
For O=C(Nc1nnc(Cc2ccccc2)s1)c1ccco1 the results were UHRF1 MBD2 ctr -0.2, PRMT1 FP inh 2.4, PfM18AAP inh-1 -7.9, PfG6PD inh -20.0 and MBD2 inh 1.3.
`O=C(Cn1cncn1)c1ccccc1Br` gave UHRF1 MBD2 ctr -0.7, PRMT1 FP inh -1.5, PfM18AAP inh-1 38.8*, PfG6PD inh 5.3, MBD2 inh 1.8, PfM18AAP inh-2 14.6 and CTSL1 confirm -2.2.
For Nc1ccc2c(c1)C(=O)c1ccccc1-2 the results were UHRF1 MBD2 ctr -16.0, PRMT1 FP inh 0.7, PfG6PD inh 4.9 and MBD2 inh -21.4.
COc1cc(OC)c(OC)cc1/C=N/n1c(COc2ccccc2)n[nH]c1=S was read as UHRF1 MBD2 ctr 3.0, PRMT1 FP inh 7.8, PfM18AAP inh-1 33.5*, PfG6PD inh 39.5, MBD2 inh 1.0, PfM18AAP inh-2 -0.6 and CTSL1 confirm 1.0.
`CC1(C)C2([N+](=O)[O-])CN3CC1([N+](=O)[O-])CN(C2)C3c1ccc(O)c(O)c1` (stereo not drawn) gave UHRF1 MBD2 ctr 0.8, PRMT1 FP inh 6.0, PfM18AAP inh-1 77.0*, PfG6PD inh -8.7, MBD2 inh 7.0, PfM18AAP inh-2 84.2* and CTSL1 confirm 3.7.
Screening CCc1nnc(NC(=O)CSc2nnc(CSc3nc(C)cc(C)n3)o2)s1 returned UHRF1 MBD2 ctr -1.4, PRMT1 FP inh -2.4, PfM18AAP inh-1 36.2*, PfG6PD inh -4.0, MBD2 inh -0.3, PfM18AAP inh-2 -27.5 and CTSL1 confirm 1.4.
`Cc1cc(C)cc(Oc2ccc(NC(=O)C3CC=CCC3C(=O)O)cc2)c1` (stereo not drawn) gave UHRF1 MBD2 ctr -2.1, PRMT1 FP inh 2.0, PfM18AAP inh-1 -0.8, PfG6PD inh -14.9 and MBD2 inh 1.1.
COc1ccc(NC(=O)NNC(=O)c2cc3occc3n2C)c(OC)c1 was read as UHRF1 MBD2 ctr -2.1, PRMT1 FP inh 3.3, PfM18AAP inh-1 60.8*, PfG6PD inh 3.2, MBD2 inh -1.7, PfM18AAP inh-2 38.2* and CTSL1 confirm 2.3.
For CS(=O)(=O)N1CCC(C(=O)Nc2ccccc2)CC1 the results were UHRF1 MBD2 ctr 0.2, PRMT1 FP inh 2.1, PfM18AAP inh-1 -3.4, PfG6PD inh -3.7 and MBD2 inh -0.8.
Screening Cc1ccc(CN2C(=O)N/C(=C\c3ccc(N4CCOCC4)cc3)C2=O)cc1 returned UHRF1 MBD2 ctr -4.7, PRMT1 FP inh -3.4, PfM18AAP inh-1 -5.3, PfG6PD inh -4.1 and MBD2 inh -7.5.
For CCN(CC)CCCNC(=S)N(Cc1cccnc1)Cc1cc2cc(C)ccc2[nH]c1=O the results were UHRF1 MBD2 ctr -1.4, PRMT1 FP inh 0.0, PfM18AAP inh-1 -2.8, PfG6PD inh -7.8 and MBD2 inh -0.1.
`CC(=O)C1=C(C)N(Cc2ccc(F)cc2)C(=S)NC1c1cccc(Cl)c1` (stereo not drawn) gave UHRF1 MBD2 ctr -1.4, PRMT1 FP inh 1.5 and MBD2 inh -3.9.
For C=CCN1C(C(=O)OC)CN(Cc2cn(Cc3ccc(C)cc3)nn2)CCS1(=O)=O (stereo not drawn) the results were UHRF1 MBD2 ctr 16.1, PRMT1 FP inh 1.6 and MBD2 inh 8.0.
For Nc1nnc(SCC(=O)Nc2cccc(Cl)c2)s1 the results were UHRF1 MBD2 ctr 0.9, PRMT1 FP inh 2.7, PfG6PD inh 20.4 and MBD2 inh 6.1.
Screening COc1cc(OC)cc(C(=O)/C=C2\Sc3ccccc3N2C)c1 returned UHRF1 MBD2 ctr 1.3, PRMT1 FP inh -0.1, PfM18AAP inh-1 46.7*, PfG6PD inh 9.5, MBD2 inh -1.4, PfM18AAP inh-2 -47.6 and CTSL1 confirm 0.3.
Screening COc1ccc(N/N=C(\C#N)C(N)=O)cc1 returned UHRF1 MBD2 ctr -1.6, PRMT1 FP inh 2.8, PfM18AAP inh-1 4.9, PfG6PD inh 5.2 and MBD2 inh 7.4.
`CNC(=S)NNC(=O)c1cn(C)nc1C` gave UHRF1 MBD2 ctr -1.9, PRMT1 FP inh -1.7, PfM18AAP inh-1 32.5*, PfG6PD inh 1.8, MBD2 inh -1.6, PfM18AAP inh-2 18.9 and CTSL1 confirm -4.1.
`Nc1nncn1C(=O)CCCN1C(=O)c2ccccc2C1=O` gave UHRF1 MBD2 ctr 0.8, PRMT1 FP inh 1.0, PfM18AAP inh-1 44.1*, PfG6PD inh -15.1, MBD2 inh -0.1, PfM18AAP inh-2 47.4* and CTSL1 confirm -12.5.
For O=[N+]([O-])c1ccc(Sc2ccncn2)c([N+](=O)[O-])c1 the results were UHRF1 MBD2 ctr -4.4, PRMT1 FP inh 5.0, PfG6PD inh 17.6 and MBD2 inh -5.1.
O=C(CSc1nnnn1-c1ccc(F)cc1)c1ccc(O)c(O)c1 was read as UHRF1 MBD2 ctr 1.3, PRMT1 FP inh 3.7, PfM18AAP inh-1 47.4*, PfG6PD inh -26.2, MBD2 inh 3.8, PfM18AAP inh-2 28.1* and CTSL1 confirm -5.1.
`CC1CSc2ccccc2NC1=S` (stereo not drawn) gave UHRF1 MBD2 ctr -1.1, PRMT1 FP inh 2.2, PfM18AAP inh-1 2.7, PfG6PD inh 31.3 and MBD2 inh -2.0.
`CN1CCC2(CC1)N=C(c1ccc(F)cc1)C(=S)N2C(=O)c1ccccc1` gave UHRF1 MBD2 ctr -2.5, PRMT1 FP inh -3.2, PfM18AAP inh-1 33.3*, PfG6PD inh 48.0, MBD2 inh -1.0, PfM18AAP inh-2 -39.4 and CTSL1 confirm -2.2.
